HEK293 tox: Cytotoxic Profiling in HEK 293 Cell Line of Diverse Libraries Using Quantitative High-Throughput Screening; Potency, µM (top dose mostly 115 µM), for the others: at the top dose activity change, negative = cytotoxicity, hits mostly inhibitors; actives 6.6% (n = 94,000); HEK 293 viability, ATP luminescence (CellTiter-Glo), 48-72 h; also: % is scaled to controls: 0 for no effect and ±100 for the full control effect; nearly all actives have a fitted effect of over 60% in size
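Viability of HEK 293 cells, plated at 250 cells/well, was judged by cellular ATP after compound treatment for 48 or 72 hr. Luminescence was imaged 10 min after CellTiter-Glo addition at room temperature.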
FLuc inh: Firefly luciferase inhibition profiling of diverse chemical library using quantitative high-throughput screening; Luciferin 4-monooxygenase (Photinus pyralis), P08659; purified P. pyralis luciferase, luminescence, biochemical; Potency, µM (titrated, usually from 115 µM), hits mostly inhibitors; actives 2.5% (n = 76,000); AID 1347043, 2019; also: % is scaled to controls: 0 for no effect and ±100 for the full control effect; nearly all actives have a fitted effect of over 65% in size
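FLuc 10nM, D-luciferin 10uM, ATP 10uM, Mg acetate 10mM, Tris acetate pH 7.5, Tween/BSA; cpd qHTS; enzyme added last; CCD luminescence.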
hNpr1 antagonist: Natriuretic polypeptide receptor (hNpr1) antagonism - Primary qHTS; Atrial natriuretic peptide receptor 1 (Homo sapiens), P16066; HEK293 hNpr1 GloSensor cGMP, ANP-stimulated luminescence; Potency, µM (titrated, usually from 46.3 µM), without a hit: top-dose activity change, negative = inhibition, usual class: inhibitors; actives 1.6% (n = 76,000); AID 1347048, 2019; calls by dose curve; also: % is scaled to controls: 0 for no effect and ±100 for the full control effect; nearly all actives have a fitted effect of over 60% in size
Target sequence (P16066 whole entry, looked up): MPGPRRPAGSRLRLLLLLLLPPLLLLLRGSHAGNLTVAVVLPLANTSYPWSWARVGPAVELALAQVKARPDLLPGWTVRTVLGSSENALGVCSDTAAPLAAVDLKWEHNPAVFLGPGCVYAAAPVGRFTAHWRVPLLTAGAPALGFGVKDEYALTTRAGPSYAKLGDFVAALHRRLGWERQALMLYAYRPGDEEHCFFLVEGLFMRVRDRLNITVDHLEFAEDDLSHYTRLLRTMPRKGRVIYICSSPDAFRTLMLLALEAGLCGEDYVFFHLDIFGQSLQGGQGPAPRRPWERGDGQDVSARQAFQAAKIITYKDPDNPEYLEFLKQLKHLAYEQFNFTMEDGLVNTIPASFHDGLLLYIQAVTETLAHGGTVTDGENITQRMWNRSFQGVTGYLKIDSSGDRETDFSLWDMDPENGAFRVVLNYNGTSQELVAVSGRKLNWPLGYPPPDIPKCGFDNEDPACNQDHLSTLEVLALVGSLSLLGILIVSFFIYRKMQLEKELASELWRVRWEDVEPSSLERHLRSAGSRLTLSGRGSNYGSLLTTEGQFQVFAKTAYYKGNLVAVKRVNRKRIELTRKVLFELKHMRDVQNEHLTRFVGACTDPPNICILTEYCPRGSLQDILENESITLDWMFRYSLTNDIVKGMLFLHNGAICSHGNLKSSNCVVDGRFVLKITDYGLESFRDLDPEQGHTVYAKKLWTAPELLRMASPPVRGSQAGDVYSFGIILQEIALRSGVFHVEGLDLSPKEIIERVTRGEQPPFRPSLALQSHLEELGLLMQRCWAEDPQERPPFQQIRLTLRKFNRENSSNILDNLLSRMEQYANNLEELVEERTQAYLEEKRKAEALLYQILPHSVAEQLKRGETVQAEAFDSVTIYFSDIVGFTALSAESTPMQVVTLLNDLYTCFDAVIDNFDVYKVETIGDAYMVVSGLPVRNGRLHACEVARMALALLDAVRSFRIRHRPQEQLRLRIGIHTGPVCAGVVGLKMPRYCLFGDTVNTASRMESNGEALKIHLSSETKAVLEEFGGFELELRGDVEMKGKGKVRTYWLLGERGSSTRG
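Compound pre-incubated 30 min at room temperature on GloSensor-loaded HEK293 cells stably carrying hNpr1 and the pGS-40F cGMP biosensor. Stimulation uses hNppA at 0.1 nM final; luminescence is taken at baseline and 20 min post-agonist.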
NIH3T3 tox: Cytotoxic Profiling in NIH 3T3 Cell Line of Diverse Libraries Using Quantitative High-Throughput Screening. NIH 3T3 viability, CellTiter-Glo ATP luminescence, 48-72 h. Potency, µM (doses to about 96.7 µM), inactives show at the highest dose activity change, negative = cytotoxicity, most hits filed as inhibitors. actives 4.3% (n = 94,000). AID 1345082, 2018; also: % is scaled to controls: 0 for no effect and ±100 for the full control effect; nearly all actives have a fitted effect of over 55% in size
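Cells were seeded at 400 per well, treated with pin-transferred compound, and kept 48 or 72 hr at 37 °C before CellTiter-Glo addition and luminescence imaging of cellular ATP.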
Npr1 antag conf: Natriuretic polypeptide receptor (hNpr1) antagonism - Confirmation | HEK293 hNpr1 cGMP GloSensor luminescence, ANP-stimulated | AID 1347044, 2019 | actives 76% (n = 1,400) | Potency, µM (highest dose often 57.6 µM), without a hit: at the highest dose activity change, negative = inhibition, usual class: inhibitors | shares compounds with hNpr1 antagonist; calls by dose curve; also: nearly all actives have a fitted effect of over 70% in size
NPR2 antag: Natriuretic polypeptide receptor (hNpr2) antagonism - Subtype selectivity assay; shares compounds with hNpr1 antagonist; HEK293 hNpr2 GloSensor cGMP luminescence, CNP-stimulated; Potency, µM (doses to about 57.6 µM), without a hit: at the highest dose activity change, negative = inhibition, most hits filed as inhibitors; actives 67% (n = 1,400); AID 1347046, 2019; calls by dose curve; also: nearly all actives have a fitted effect of over 70% in size
FLuc inh counter: Natriuretic polypeptide receptor (hNpr1) antagonism - Confirmation firefly luciferase (FLuc) inhibition counterscreen; shares compounds with hNpr1 antagonist; purified FLuc enzyme, luminescence, Km substrate; Potency, µM (titrated, usually from 57.6 µM), inactives show top-dose activity change, negative = inhibition, usual class: inhibitors; actives 0.7% (n = 1,400); also: series mostly up to about 58 µM; 0% is about no effect
GloSensor ctrl: Natriuretic polypeptide receptor (hNpr1) antagonism - Counterscreen GloSensor control cell line; Potency, µM (doses to about 57.6 µM), for the others: at the top dose activity change, negative = inhibition, hits mostly inhibitors; HEK293 GloSensor cGMP, SNP-stimulated, luminescence; AID 1347051, 2019; shares compounds with hNpr1 antagonist; actives 69% (n = 1,400); calls by dose curve; also: % is scaled to controls: 0 for no effect and ±100 for the full control effect; nearly all actives have a fitted effect of over 70% in size
* = called active by the depositor; i = inactive; u = inconclusive; x = no result shown; [ ] = dose if it differs, or a comment. Sampled rows, rich in hits. Any-hit rate of the full collection: about 11%. Unless noted, calls follow the shape of the dose curve; as a rule, active = well fitted curve in the direction sought with a large enough effect; inconclusive = small, poorly fitted or top-dose-only effect, or another doubt; inactive = no such curve, though single readings can be large; an effect the other way counts as inactive or inconclusive. Potency is read from the fitted curve at half-maximal effect.

SMILES	HEK293 tox	FLuc inh	hNpr1 antagonist	NIH3T3 tox	Npr1 antag conf	NPR2 antag	FLuc inh counter	GloSensor ctrl
Cc1ccc(C(=O)N2CCC3(CC2)CC(=O)Nc2ccccc2O3)cc1	u	x	x	-18%	24µM*	24µM*	1%	15µM*
Cc1nn(-c2ccc(F)cc2)c(Oc2ccc(F)cc2F)c1CCC(=O)NCC1CC1	u	i	u	u	u	u	4%	u
O=C1CCn2nnc(CNc3cccc(C(F)(F)F)c3)c2CN1Cc1ccccc1	u	i	-2%[70.6 µM]	u	x	x	x	x
Cc1noc(C)c1[S+](=O)([O-])N1CCc2nc(C(C)C)nc(-c3ccc(O)cc3)c2C1	u	i	-4%	u	-24%	u	1%[86.2 µM]	8%
NC(=O)Cc1c[nH]c2ncc(-c3ccc(Oc4ccccc4)cc3)cc12	35µM*	i	7.9µM*	22µM*	7.9µM*	11µM*	-22%[86.2 µM]	7.9µM*
Cc1ccc(NC(=O)N2CCCC(Cn3cnc4cccnc43)C2)c(C)c1 (stereo unspecified)	-7%	i	-1%	-12%	x	x	x	x
Clc1ccc(C2Cn3nnc(-c4nc(C5CC5)no4)c3CO2)cc1 (stereo unspecified)	u	i	u	u	u	-22%	4%	1%
COc1ccc(CC2(CO)CCN(c3nccc(N)n3)CC2)cc1	u	i	3%	-34%	x	x	x	x
CN1CCN(Cc2ccc(Nc3cnc4ccc(-c5ccccc5)nn34)cc2)CC1	25µM*	i	32µM*	u	31µM*	31µM*	-4%[86.2 µM]	22µM*
O=C1NC2(CCCN(Cc3ccc(F)cc3)C2)COc2ccccc21 (stereo unspecified)	u	i	16%	u	x	x	x	x
O=C(c1ccnc2ccccc12)N1CCC2(CC1)Nc1ccccc1NC2=O	u	i	u	-46%	22µM*	u	3%	27µM*
Cc1cnc(C2CC2)n1CCNC(=O)CC1CCCC1	-1%	x	x	-20%	x	x	x	x
O=C(Nc1ccc(F)c(Cl)c1)N1CCCC(Cn2c(C3CC3)nc3cccnc32)C1 (stereo unspecified)	u	i	-20%	u	x	x	x	x
CN(C)C(=O)c1ccc(CC2CCN(C(=O)CC3CCCCC3)CC2)cc1	35µM*	i	11µM*	u	15µM*	19µM*	3%	15µM*
Fc1ccc(-c2cnc3n2C[C@H](CNCc2ccccc2Cl)OC3)cc1	79µM*	i	25µM*	u	40µM*	40µM*	-19%[86.2 µM]	40µM*
O=C(c1cccc(F)c1)N1CCN(C(=O)c2nnn3c2COC(c2ccc(F)cc2)C3)CC1 (stereo unspecified)	u	i	u	-18%	x	x	x	x
COc1ccc(CC(=O)NC2CCN(c3cc(-c4ccc(Cl)cc4)[nH]n3)C2)cc1OC (stereo unspecified)	u	i	10µM*	u	19µM*	22µM*	-2%	11µM*
O=C(NCC1CC1)c1ccc2nc(-c3ccncc3)oc2c1	2%	x	x	-8%	x	x	x	x
CC(C)c1ccc(CC(=O)N2CCCc3ncc(C(=O)N(C)c4ccccc4)cc32)cc1	u	i	u	u	35µM*	44µM*	0%[86.2 µM]	44µM*
CCOc1ccc(C(=O)N2CCC(Cc3nc(-c4ccc(OC)cc4)no3)CC2)cc1OCC	40µM*	i	6.3µM*	u	11µM*	15µM*	2%	9.7µM*
Cc1ccc(C(=O)N2CCC3(CC2)N=C(c2ccc(Br)cc2)NO3)cc1	u	i	16µM*	-22%	22µM*	19µM*	2%	19µM*
O=C(c1ccccc1)N1CCN(c2cc(-c3ccc(Cl)cc3)[nH]n2)CC1	u	i	u	u	u	u	0%	u
CCNC[C@H]1O[C@H](Cc2cc(-c3ccc(F)cc3)on2)CC[C@@H]1O	u	u	u	u	u	-21%[86.2 µM]	-26%[86.2 µM]	u
CSc1ccc2cc(CN3CC[C@@H](O)C3)c(-c3ccc(Cl)cc3)nc2c1	u	i	0%	u	x	x	x	x
CN(C)c1ccc(C(=O)N[C@H]2C[C@@H](c3nc(-c4ccc5ccccc5c4)no3)N(C)C2)cc1	u	i	-11%	u	x	x	x	x
SMILES	HEK293 tox	FLuc inh	hNpr1 antagonist	NIH3T3 tox	Npr1 antag conf	NPR2 antag	FLuc inh counter	GloSensor ctrl
CC1=NS(=O)(=O)N(C)C=C1C(=O)OCc1nc(-c2ccc(F)cc2)no1	u	i	11µM*	-30%	22µM*	22µM*	-5%	22µM*
O=C(Nc1ccc2c(c1)OCCO2)N1CCC2(CC1)CC(N1CCOCC1)CCO2 (stereo unspecified)	2%	x	x	-13%	x	x	x	x
CN(C)c1ccc2ncc(Nc3ccc(Oc4ccccc4)cc3)n2n1	35µM*	i	28µM*	25µM*	31µM*	31µM*	-24%[86.2 µM]	31µM*
Cc1ccc(NC(=O)O[C@@H]2CC[C@]3(C)[C@H](CC[C@H]4OC(=O)C[C@H]43)[C@]2(C)CO)cc1	-23%[172 µM]	i	u	-13%[138 µM]	u	u	-5%[86.2 µM]	40µM*
CC(C)CCNC(=O)c1ccc(-c2ccc(N3CCSCC3)nc2)cc1	-28%	u	-7%	i	x	x	x	x
C=CCOC(=O)C1=C(C)N=C2SC=C(CC(=O)N3CCCC3)N2C1c1ccccc1Cl (stereo unspecified)	u	i	13µM*	-13%	24µM*	24µM*	-2%	u
COCCN1CCCN(C(=O)c2ccoc2)c2ccccc21	u	i	-5%	-10%	x	x	x	x
O=C(NCc1ccc(F)cc1)c1cc(-c2ccc(F)cc2)c2nncn2n1	-7%	x	x	-20%	x	x	x	x
COc1ccc(-c2nc(C)nc3c2CCN(C(=O)c2ccc4c(c2)OCO4)CC3)cc1	u	i	0%	-26%	x	x	x	x
